Data from PubChem BioAssay.
Calls of active or inactive are those of the source.

Assays:
[1] = A549 cell viability effects, profiling panel, calcein-AM fluorescence, 48 h, basal (AID 1162); settings: higher = more signal; note: test concentration not given here
[2] = adipocyte viability effects, profiling panel, cell-based, 3T3-L1 adipocytes, calcein-AM fluorescence, 48 h, basal (AID 1163); settings: 3T3-L1 adipocytes viability, higher = more signal; note: test concentration not given here
[3] = HepG2 cell viability effects, profiling panel, calcein-AM fluorescence, 48 h, basal (AID 1164); settings: higher = more signal; note: test concentration not given here
[4] = MM1S cell viability effects, profiling panel, calcein-AM fluorescence, 48 h, basal (AID 1165); settings: higher = more signal;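 note: viability of MM1S multiple myeloma cells under basal unstimulated conditions; test concentration not given here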
[5] = basal RPMI8226 viability, no added stimulus, profiling panel, cell-based, calcein-AM fluorescence, 48 h, PK04 Diversity Set (AID 1166); settings: RPMI8226 myeloma viability, higher = more signal;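 note: cells grown under basal conditions without added stimulus; test concentration not given here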
[6] = basal HepG2 mitochondrial membrane potential changes, profiling panel, cell-based, JC-1 fluorescence, 24 h, 100 nL compound (AID 1167); settings: higher = more signal; note: test concentration not given here
[7] = basal 3T3-L1 adipocyte mitochondrial potential changes, profiling panel, cell-based, JC-1 fluorescence, 3T3-L1 adipocytes, 24 h, 100 nL compound (AID 1168); settings: JC-1 mitochondrial fluorescence, higher = more signal, called active from +8 up or from −8 down; note: test concentration not given here
[8] = basal RPMI8226 mitochondrial membrane potential changes, profiling panel, cell-based, JC-1 fluorescence, 24 h, 100 nL compound (AID 1169); settings: RPMI8226 myeloma, JC-1 mitochondrial potential fluorescence, higher = more signal; note: test concentration not given here
[9] = basal MM1S mitochondrial membrane potential changes, profiling panel, cell-based, JC-1 fluorescence, 24 h, 100 nL compound (AID 1170); settings: higher = more signal; note: test concentration not given here
[10] = A549 lung cancer cell viability effects, profiling panel, resazurin fluorescence, 24 h, PK04 Diversity Set (AID 1171); settings: higher = more signal, called active from +8 up or from −8 down; note: test concentration not given here
[11] = HepG2 liver cancer cell viability effects, profiling panel, resazurin fluorescence, 24 h, PK04 Diversity Set (AID 1172); settings: higher = more signal; note: test concentration not given here
[12] = basal S. cerevisiae growth modulation, no modifier, primary screen, OD600, strain BY4716, 24 h, basal condition (AID 1173); settings: OD600, 24 h, higher = more signal, called active from +8 up or from −8 down
[13] = MM1S myeloma cell viability, profiling panel, resazurin fluorescence, basal, 24 h, PK04 Diversity Set (AID 1174); settings: higher = more signal, called active from +8 up or from −8 down;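 note: MM1S multiple myeloma cell line; test concentration not given here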
[14] = target: Dihydroorotate dehydrogenase (quinone), mitochondrial (Plasmodium falciparum (isolate 3D7)) (UniProt Q08210); assay: PfDHODH enzyme inhibitors, primary screen, biochemical, C-terminal His tag, absorbance 600 nm (AID 1175); settings: DCIP absorbance 600 nm, higher = more signal, called active from +8 up or from −8 down;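 note: recombinant parasite enzyme with a five histidine tag at its C terminus; test concentration not given here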
Chain of Dihydroorotate dehydrogenase (quinone), mitochondrial (Plasmodium falciparum (isolate 3D7)) (Q08210 whole entry, looked up): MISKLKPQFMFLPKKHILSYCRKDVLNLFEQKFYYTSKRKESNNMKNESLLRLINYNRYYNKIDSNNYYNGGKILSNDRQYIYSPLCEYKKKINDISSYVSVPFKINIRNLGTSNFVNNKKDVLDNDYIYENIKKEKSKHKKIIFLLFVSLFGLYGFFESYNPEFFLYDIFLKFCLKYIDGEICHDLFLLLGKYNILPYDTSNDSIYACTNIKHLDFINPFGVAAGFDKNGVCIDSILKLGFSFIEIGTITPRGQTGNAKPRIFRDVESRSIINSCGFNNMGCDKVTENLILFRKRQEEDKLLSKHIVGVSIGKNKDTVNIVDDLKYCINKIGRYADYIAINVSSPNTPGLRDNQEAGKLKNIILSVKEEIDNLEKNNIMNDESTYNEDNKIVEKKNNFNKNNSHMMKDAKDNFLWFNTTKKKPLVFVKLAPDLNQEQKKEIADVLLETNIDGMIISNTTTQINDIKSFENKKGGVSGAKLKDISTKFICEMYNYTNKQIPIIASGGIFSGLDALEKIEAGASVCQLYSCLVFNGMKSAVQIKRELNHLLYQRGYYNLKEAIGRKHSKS

[15] = S. cerevisiae RM11-1a growth modifiers, primary screen, strain RM11-1a, OD600, basal, 24 h (AID 1177); settings: OD600, 24 h, higher = more signal, called active from +8 up or from −8 down;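 note: cultures grown under basal conditions with no added stressor; test concentration not given here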
[16] = E. coli acrAB mutant growth effects, primary screen, E. coli filamentation inducers, strain DRC39, OD650, 24 h (AID 1178); settings: higher = more signal, called active from +8 up or from −8 down;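 note: growth measured as culture turbidity by optical density at 650 nm; test concentration not given here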
[17] = E. coli acrAB mutant growth effects, primary screen, E. coli filamentation inducers, strain DRC39, OD650, 48 h (AID 1179);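 note: screen aims at cell division blockers that make cells filament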; settings: E. coli DRC39 delta-acrAB growth, higher = more signal, called active from +8 up or from −8 down
[18] = RPMI8226 myeloma cell viability, profiling panel, resazurin fluorescence, basal, 24 h, PK04 Diversity Set (AID 1180); settings: higher = more signal;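 note: RPMI8826 multiple myeloma cell line at 5000 cells per well; test concentration not given here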
[19] = target: E3 ubiquitin-protein ligase XIAP (Homo sapiens) (UniProt P98170); assay: XIAP binders, primary screen, biophysical, small-molecule microarray, fluorescence 635 nm (AID 1181); settings: small-molecule microarray binding, higher = more signal;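 note: score merges 667 nm emission and signal to noise over triplicate slides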
Chain of E3 ubiquitin-protein ligase XIAP (Homo sapiens) (P98170 whole entry, looked up): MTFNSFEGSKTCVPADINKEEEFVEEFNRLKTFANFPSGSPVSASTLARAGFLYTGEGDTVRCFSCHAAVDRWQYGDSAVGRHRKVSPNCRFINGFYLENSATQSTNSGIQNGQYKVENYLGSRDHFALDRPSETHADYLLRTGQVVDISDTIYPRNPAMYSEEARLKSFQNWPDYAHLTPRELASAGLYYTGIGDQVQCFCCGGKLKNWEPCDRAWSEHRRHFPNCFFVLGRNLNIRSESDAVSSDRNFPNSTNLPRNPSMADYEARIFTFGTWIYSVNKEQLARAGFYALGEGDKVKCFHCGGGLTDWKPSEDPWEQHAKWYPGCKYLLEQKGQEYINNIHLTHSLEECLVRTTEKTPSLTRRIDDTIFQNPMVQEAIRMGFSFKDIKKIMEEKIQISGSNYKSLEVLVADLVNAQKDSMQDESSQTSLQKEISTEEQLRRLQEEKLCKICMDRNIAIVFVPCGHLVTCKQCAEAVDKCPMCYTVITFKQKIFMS

SMILES	z-score [1]	z-score [2]	z-score [3]	z-score [4]	z-score [5]	z-score [6]	z-score [7]	z-score [8]	z-score [9]	z-score [10]	z-score [11]	z-score [12]	z-score [13]	composite z-score [14]	z-score [15]	z-score [16]	z-score [17]	z-score [18]	composite z-score [19]
CC(=O)Nc1ccc([C@H]2[C@H](C)CC[C@H]3C(=O)N4[C@@H](CC[C@@H](C)[C@@H]4c4ccc(NC(C)=O)cc4)C(=O)N32)cc1	1.04	1.1	0.277	-0.715	-0.439	-1.16	-0.183 (inactive)	-0.365	-0.559	0.553 (inactive)	1.23	-1.08 (inactive)	-0.269 (inactive)	0.124 (inactive)	0.897 (inactive)	1.22 (inactive)	0.141 (inactive)	0.868	-0.0204
O=C(NCC(O)CO)[C@]1(Cc2ccccc2)N=C(c2ccc(OCCCO)cc2)O[C@@H]1c1ccccc1 (stereo partly specified)	-0.798	1.91	-2.22	-1.26	-1.08	-1.81	1.03 (inactive)	0.159	0.245	0.519 (inactive)	0.206	-3.32 (inactive)	1.71 (inactive)	0.287 (inactive)	-0.989 (inactive)	2.22 (inactive)	0.235 (inactive)	0.761	0.0251
CN(C)CCCC[C@@H]1NC(=O)[C@@H]2C[C@H](C(=O)O)[C@H](c3ccc(O)cc3)N2C1=O	-0.533	1.36	-1.03	-3.01	-0.102	1.26	0.292 (inactive)	-0.0425	-0.971	-0.385 (inactive)	-1.15	-0.976 (inactive)	1.2 (inactive)	-0.621 (inactive)	-0.422 (inactive)	0.994 (inactive)	-0.0998 (inactive)	0.493	0.101
CC(C)CN1C(=O)[C@@]2(Cc3ccccc31)c1ccccc1C(=O)N(C1CCCCC1)[C@H]2c1ccc(CO)cc1	0.572	1.86	0.502	0.845	-0.0832	-0.178	0.938 (inactive)	-0.6	0.00808	0.148 (inactive)	0.0515	-1.91 (inactive)	1.05 (inactive)	-2.88 (inactive)	-1.12 (inactive)	0.164 (inactive)	0.464 (inactive)	1.21	0.377
CO[C@H]1COC(=O)CC=C[C@H](C)COC(=O)[C@@H](OCc2ccccc2)C=C[C@@H]1C	-0.696	-0.886	0.806	0.178	-1.73	0.96	0.877 (inactive)	0.103	0.398	0.0283 (inactive)	-0.103	-0.348 (inactive)	1.46 (inactive)	-2.5 (inactive)	-1.22 (inactive)	0.566 (inactive)	0.171 (inactive)	0.627	-0.22
CCN1C(C)=C(C(=O)OC)[C@@H](c2ccccc2)N2C(=O)[C@@]3(C(=O)OC)O[C@@]12[C@@H]1C(=O)N(C)C(=O)[C@@H]13	0.0516	0.59	-0.616	-1.51	0.68	0.684	1.15 (inactive)	0.644	-0.196	0.363 (inactive)	0.976	-0.684 (inactive)	0.947 (inactive)	1.18 (inactive)	0.335 (inactive)	-0.234 (inactive)	-0.992 (inactive)	1.09	-0.0454
C=CCNC(=O)[C@H]1[C@@H]2C(=O)O[C@@H](c3ccccc3)[C@@H](c3ccccc3)N2[C@@H](c2ccccc2OCCO)[C@]12C(=O)N(C(=O)OCCOC)c1ccc(C#CCNC(N)=O)cc12	0.883	1.68	-0.127	-1.13	-0.66	0.208	1.39 (inactive)	-0.711	-0.616	1.13 (inactive)	0.834	0.338 (inactive)	1.71 (inactive)	-1.11 (inactive)	1.04 (inactive)	0.845 (inactive)	1.06 (inactive)	1.72	-0.23
C=CC[C@]1(C(=O)NCC(O)CO)N=C(c2ccc(OCCCO)cc2)O[C@H]1c1ccccc1 (stereo partly specified)	0.495	0.991	0.417	-0.176	0.213	-0.0851	-0.386 (inactive)	-0.895	0.334	0.912 (inactive)	0.766	-1.49 (inactive)	0.776 (inactive)	-0.537 (inactive)	-1.07 (inactive)	1.44 (inactive)	0.199 (inactive)	1.01	-0.0102
CCC(=O)[C@]12O[C@@]3([C@@H]4C(=O)OCC[C@@H]41)N(CC)C(C)=C(C(=O)OC)[C@@H](c1ccccc1)N3C2=O	0.569	1.77	0.0496	-0.868	-1.8	0.684	0.112 (inactive)	-0.537	0.541	-0.257 (inactive)	0.121	-2.81 (inactive)	-0.01 (inactive)	-0.191 (inactive)	-0.805 (inactive)	-0.772 (inactive)	0.09 (inactive)	0.74	0.0178
